The panel holds about 83,000 compounds, 20% with a hit somewhere; the sample as a whole holds those more often.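 A percent growth of 40 corresponds to 60% growth inhibition; 0 means no net growth; -100 means all cells died. Active threshold: below 10.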 Unmarked numbers belong to inactive results. Active and inactive are the calls of the source.
These compounds were tested on SK-MEL-28 melanoma (assay: NCI-60 one-dose screen, 48 h (100 = growth as untreated, 0 = no growth, -100 = all killed)). Conditions: 10 µM unless noted.
Compound `Cc1cc(C(=O)Nc2sc3c(c2C(N)=O)CCC(=O)C3)ccc1OCCN1CCCCC1` has a growth of 115%. Work on `CN(C)c1ccc(/C=c2\sc3nc4ccccc4n3c2=O)cc1` yielded a growth of 103%. With `CN(C)c1ccc(/C=C2\Cc3c(F)ccc(Br)c3C2=O)cc1` the growth was 97.4%. In the case of `CN1CCN(Cc2ccc(NC(=O)c3cncc(C#Cc4cnc5ccc(N6CCSCC6)nn45)c3)cc2C(F)(F)F)CC1`, the growth is reported as -48.1% (active). `COc1cc(/C=C/C(=O)c2ccc(C)cc2)ccc1Oc1nc(NCCO)nc(N2CCOCC2)n1` gave a growth of 76.6%. Compound `O=C(CSc1nnc(-c2ccc3nc(-c4ccc(Cl)cc4)[nH]c3c2)o1)Nc1ccc(C(=O)/C=C/c2ccc(Cl)cc2)cc1` has a growth of 106%. With `C#Cc1nc(C2=C(C)C(=N\O)/C(=N/O)C2)cs1` the growth was 111%. `CCOc1ccc2nc(NC(=O)c3ccc(C(F)(F)F)cc3)sc2c1` showed a growth of 105%. In the case of `CC(O)C(NC(=O)C1CCCN1C(=O)CNC(=O)C1CC(=O)NCC(=O)NC(Cc2c[nH]c3ccccc23)C(=O)NC(Cc2ccc(O)cc2)C(=O)NCC(=O)NC(CO)C(=O)NC(CCC(N)=O)C(=O)NC(Cc2c[nH]c3ccccc23)C(=O)N1)C(=O)NCC(=O)NC(CCC(N)=O)C(=O)NC(CCCNC(=N)N)C(=O)NC(CC(=O)O)C(=O)O` (stereo unspecified), the growth is reported as 99.6%. `CC1=C(C)C(=O)C(Nc2ccccc2)=C(Cl)C1=O` showed a growth of 106%. Work on `CO/N=C1\CCc2c(sc(NC(=O)c3cccc(C(F)(F)F)c3)c2C(N)=O)C1` yielded a growth of 60.3%. In the case of `COc1ccc(CNS(=O)(=O)/N=C2\NC(=O)NC2=C(Cl)Cl)cc1`, the growth is reported as 48.7%. With `NS(=O)(=O)c1cccc(Nc2nc(SCC(=O)c3ccc([N+](=O)[O-])cc3)nc3ccccc23)c1` the growth was 60.3%. `Cn1ccnc1C(=O)/C=C/c1ccc(NC(=O)Nc2ccccc2)cc1` was tested, and the growth was 75.1%. `CCOC(=O)c1sc(N)c(C(=O)OCC)c1C` showed a growth of 78.8%. In the case of `CN(C)S(=O)(=O)c1oc(-c2ccccc2)nc1C#N`, the growth is reported as 87.8%. `O=C1Nc2cc(Cl)ccc2/C1=C\c1ccc(OCc2ccc(Br)cc2F)cc1` was tested, and the growth was -63% (active). With `COc1cc(/C=C/C(=O)c2cc(OC)c(OC)c(OC)c2)ccc1OCc1ccccc1` the growth was 78.8%. Work on `NC(=O)c1cc(-c2ccc3ncnc(N4CCc5cc(F)c(Cl)cc54)c3c2)cnc1N` yielded a growth of 28.8%. With `COc1ccc(NC2=C(Cl)C(=O)C(C)=C(C)C2=O)cc1OC` the growth was 108%. `Cn1ccnc1C(=O)/C=C/c1ccc(NC(=O)Nc2ccc(F)cc2)cc1` showed a growth of 75.5%. `O=C(CCN1C(=O)/C(=C/c2ccccc2)SC1=S)N1CCOCC1` showed a growth of 85.6%. `Cc1ccc(CNS(=O)(=O)/N=C2\NC(=O)NC2=C(Cl)Cl)cc1` gave a growth of 83.8%. `N#Cc1c(-c2ccc(Cl)cc2)nc(SCc2ccc(F)cc2)nc1N1CCNCC1` was tested, and the growth was 99.3%. `Clc1ccc(-c2cn3cc(Cc4ccc(Cl)c(Cl)c4)sc3n2)cc1` showed a growth of 71%. Compound `COc1ccc(/C=N/NC(=O)c2[nH]c3ccc(Br)cc3c2-c2ccccc2)o1` has a growth of 63.3%. `O=C(Nc1nc2ccc(O)cc2s1)c1cccc(C(F)(F)F)c1` was tested, and the growth was 82.2%.

The compounds below were run on SK-MEL-2 melanoma in the same assay as above. Conditions: 10 µM unless noted.
In the case of `Cc1ccc2c(n1)C(=O)C(Cl)=C(Nc1cccc(C(C)C)c1)C2=O`, the growth is reported as 47.2%. `Cn1cc(-c2cc(N)n3nc(-c4cn(C)c5ccc(F)cc45)cc3n2)c2cc(F)ccc21` gave a growth of 110%. With `Cn1c(SCC(=O)c2cccs2)nc2ccccc2c1=O` the growth was 98%. In the case of `CCCC(=O)NC(c1ccc(N(CC)CC)cc1)c1cc(C)c2cccnc2c1O` (stereo unspecified), the growth is reported as 23%. Compound `COC(=O)C1CCCN(S(=O)(=O)/N=C2\NC(=O)NC2=C(Cl)Cl)C1` (stereo unspecified) has a growth of 106%. In the case of `O=C(N/N=C/c1ccc([N+](=O)[O-])s1)c1[nH]c2ccc(Br)cc2c1-c1ccccc1`, the growth is reported as -19.4% (active). With `C=C1CC[C@H]2[C@@](C)(CCC3OC(c4ccc(OCc5cn(C6CC(OC(C)=O)C(OC(C)=O)C(COC(C)=O)O6)nn5)cc4)OC[C@]32C)[C@@H]1/C=C/C1=CCOC1=O` (stereo partly specified) the growth was 100%. `COc1ccc([C@@H]2c3[nH]c4ccccc4c3CC3C(=O)N(C4CCN(Cc5c(F)cccc5F)CC4)CC(=O)N32)c(OC)c1` (stereo partly specified) was tested, and the growth was 74.5% [5.26 µM]. `O=C(N/N=C/c1ccc(Br)s1)c1[nH]c2ccc(Br)cc2c1-c1ccccc1` showed a growth of 18.7%. `O=C1c2c(c3c4cccnc4[nH]c3c3ccc4ccccc4c23)C(=O)N1CCO` was tested, and the growth was 138%. Compound `Nc1c(C(=O)Nc2ccc(C(F)(F)F)cc2)sc2nc(-c3cnccn3)cc(-c3cccs3)c12` has a growth of 101%. `CSc1ccc2c(c1)N(C(=O)/C(C#N)=C/c1c[nH]c3ccccc13)c1ccccc1S2` showed a growth of 35.6%. Compound `Cc1cc(C(=O)Nc2sc3c(c2C(N)=O)CCC(=O)C3)ccc1OCCN1CCCCC1` has a growth of 106%. Compound `CN(C)c1ccc(/C=c2\sc3nc4ccccc4n3c2=O)cc1` has a growth of 118%. `CN(C)c1ccc(/C=C2\Cc3c(F)ccc(Br)c3C2=O)cc1` gave a growth of 108%. For `CN1CCN(Cc2ccc(NC(=O)c3cncc(C#Cc4cnc5ccc(N6CCSCC6)nn45)c3)cc2C(F)(F)F)CC1`, the growth was -89.1% (active). `COc1cc(/C=C/C(=O)c2ccc(C)cc2)ccc1Oc1nc(NCCO)nc(N2CCOCC2)n1` showed a growth of 99.9%. With `O=C(CSc1nnc(-c2ccc3nc(-c4ccc(Cl)cc4)[nH]c3c2)o1)Nc1ccc(C(=O)/C=C/c2ccc(Cl)cc2)cc1` the growth was 111%. `C#Cc1nc(C2=C(C)C(=N\O)/C(=N/O)C2)cs1` gave a growth of 108%. Work on `CCOc1ccc2nc(NC(=O)c3ccc(C(F)(F)F)cc3)sc2c1` yielded a growth of 103%. In the case of `CC(O)C(NC(=O)C1CCCN1C(=O)CNC(=O)C1CC(=O)NCC(=O)NC(Cc2c[nH]c3ccccc23)C(=O)NC(Cc2ccc(O)cc2)C(=O)NCC(=O)NC(CO)C(=O)NC(CCC(N)=O)C(=O)NC(Cc2c[nH]c3ccccc23)C(=O)N1)C(=O)NCC(=O)NC(CCC(N)=O)C(=O)NC(CCCNC(=N)N)C(=O)NC(CC(=O)O)C(=O)O` (stereo unspecified), the growth is reported as 116%. In the case of `CC1=C(C)C(=O)C(Nc2ccccc2)=C(Cl)C1=O`, the growth is reported as 85.5%. `CO/N=C1\CCc2c(sc(NC(=O)c3cccc(C(F)(F)F)c3)c2C(N)=O)C1` gave a growth of 63.9%. Work on `COc1ccc(CNS(=O)(=O)/N=C2\NC(=O)NC2=C(Cl)Cl)cc1` yielded a growth of 29.1%. For `NS(=O)(=O)c1cccc(Nc2nc(SCC(=O)c3ccc([N+](=O)[O-])cc3)nc3ccccc23)c1`, the growth was 13.2%. `Cn1ccnc1C(=O)/C=C/c1ccc(NC(=O)Nc2ccccc2)cc1` was tested, and the growth was 102%. For `CCOC(=O)c1sc(N)c(C(=O)OCC)c1C`, the growth was 75.2%. Work on `CN(C)S(=O)(=O)c1oc(-c2ccccc2)nc1C#N` yielded a growth of 110%. With `O=C1Nc2cc(Cl)ccc2/C1=C\c1ccc(OCc2ccc(Br)cc2F)cc1` the growth was -42.8% (active). For `COc1cc(/C=C/C(=O)c2cc(OC)c(OC)c(OC)c2)ccc1OCc1ccccc1`, the growth was 80.7%. With `NC(=O)c1cc(-c2ccc3ncnc(N4CCc5cc(F)c(Cl)cc54)c3c2)cnc1N` the growth was -51.5% (active). With `COc1ccc(NC2=C(Cl)C(=O)C(C)=C(C)C2=O)cc1OC` the growth was 83.7%. `Cn1ccnc1C(=O)/C=C/c1ccc(NC(=O)Nc2ccc(F)cc2)cc1` was tested, and the growth was 95%. In the case of `O=C(CCN1C(=O)/C(=C/c2ccccc2)SC1=S)N1CCOCC1`, the growth is reported as 112%. For `Cc1ccc(CNS(=O)(=O)/N=C2\NC(=O)NC2=C(Cl)Cl)cc1`, the growth was 28.8%. With `N#Cc1c(-c2ccc(Cl)cc2)nc(SCc2ccc(F)cc2)nc1N1CCNCC1` the growth was 111%. `Clc1ccc(-c2cn3cc(Cc4ccc(Cl)c(Cl)c4)sc3n2)cc1` gave a growth of 113%. `COc1ccc(/C=N/NC(=O)c2[nH]c3ccc(Br)cc3c2-c2ccccc2)o1` was tested, and the growth was -13% (active). For `O=C(Nc1nc2ccc(O)cc2s1)c1cccc(C(F)(F)F)c1`, the growth was 57.2%.

Reference: PubChem BioAssay (NCI)
